Experimental data: PubChem BioAssay (EPA / NIEHS)
Several values for one entry are separate records, joined by “and”; a condition that tells them apart may be missing. Identical values can stand only once. Results filed as inconclusive are left out. Activity calls are given as the source filed them. How the source made its calls, unless noted: active means hit-call score of the fitted dose curve at least 0.9, where 1 is the maximum; inconclusive means response in the unintended direction; inactive means score below 0.9.

What was measured:
[1] = biological target: rat Neonicotinoid receptor (NNR), Chrna7 (gene 25302) (UniProt Q05941); experiment: NVS_LGIC_rNNR_BungSens: NovaScreen (NVS) Ligand-Gated Ion Channel Assay for rat Neonicotinoid receptor (NNR) (AID 2283315)
Procedure, shortened: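 Radioligand displacement binding on rat cortical membranes, 2.5 h incubation, filtration and scintillation counting. Loss of specific binding fitted relative to DMSO.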

[2] = biological target: human Peripheral-type Benzodiazepine Receptor (PBR), TSPO (gene 706) (UniProt P30536); experiment: NVS_MP_hPBR: NovaScreen (NVS) Membrane Protein Assay for human Peripheral-type Benzodiazepine Receptor (PBR) (AID 2283331);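 further: hits reduce radioligand binding relative to DMSO baseline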
Procedure, shortened: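 Human colonic cell membranes were incubated with test chemical for 1 hour; radioligand binding was measured by filter-based scintillation counting. Primary screen ran in duplicate at 25 uM, with actives followed in concentration series; loss of signal versus DMSO baseline.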

[3] = biological target: rat Peripheral-type Benzodiazepine Receptor (PBR), Tspo (gene 24230) (UniProt P16257); experiment: NVS_MP_rPBR: NovaScreen (NVS) Membrane Protein Assay for rat Peripheral-type Benzodiazepine Receptor (PBR) (AID 2283335)
Procedure, shortened: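 Radioligand displacement, rat kidney membrane prep, 1 h exposure, filter-based scintillation read; DMSO baseline, loss-of-signal scored. Primary screen at 25 uM in duplicate, actives followed up in concentration series.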

[4] = biological target: bovine Gamma-Aminobutyric Acid Type A Receptor BDZ, alpha 1 site (GABARa1), GABRA1 (gene 780973) (UniProt P08219); experiment: NVS_LGIC_bGABARa1: NovaScreen (NVS) Ligand-Gated Ion Channel Assay for bovine Gamma-Aminobutyric Acid Type A Receptor BDZ, alpha 1 site (GABARa1) (AID 2283321)
Procedure, shortened: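 Radioligand competition binding on bovine cortical membranes, 0.75 h, filter-based scintillation counting. Primary single concentration 25 uM in duplicate; actives rerun in concentration-response to 50 uM max. Loss of signal fitted versus DMSO.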

[5] = biological target: rat Vasopressin 1 Receptor (V1), Avpr1a (gene 25107) (UniProt P30560); experiment: NVS_GPCR_rV1: NovaScreen (NVS) G Protein-Coupled Receptor Assay for rat Vasopressin 1 Receptor (V1) (AID 2283316)
Procedure, shortened: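 Radioligand binding on rat liver membranes, 1.5 h incubation, filter-based scintillation counting. Single 25 uM screen in duplicate; chemicals meeting threshold (e.g. 30% inhibition) run in concentration-response up to 50 uM.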

[6] = biological target: rat Gamma-Aminobutyric Acid Type A Receptor, Non-Selective (GABAR-NonSelective), Gabra1 (gene 29705) (UniProt P62813); experiment: NVS_LGIC_rGABAR_NonSelective: NovaScreen (NVS) Ligand-Gated Ion Channel Assay for rat Gamma-Aminobutyric Acid Type A Receptor, Non-Selective (GABAR-NonSelective) (AID 2283326)
Procedure, shortened: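 Radioligand displacement on rat whole-brain extract, 1 h, filter scintillation readout; signal loss fitted versus DMSO. Primary screen in duplicate at 25 uM; hits (e.g. ≥30% inhibition) retested in concentration-response up to 50 uM.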

[7] = biological target: rat Glutamate, NMDA Agonist Site (GluNMDA), Grin1 (gene 24408) (UniProt P35439); experiment: NVS_LGIC_rGluNMDA_Agonist: NovaScreen (NVS) Ligand-Gated Ion Channel Assay for rat Glutamate, NMDA Agonist Site (GluNMDA) (AID 2283327)
Procedure, shortened: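 Rat forebrain membranes, radioligand binding in the agonist-site protocol; 1 h after dosing; filter-based scintillation counting. Single-concentration duplicate screen at 25 uM, then concentration-response up to 50 uM for actives; gain-of-signal vs DMSO.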

[8] = biological target: human Androgen Receptor (AR), AR (gene 367) (UniProt P10275); experiment: NVS_NR_hAR: NovaScreen (NVS) Nuclear Receptor Binding Assay for human Androgen Receptor (AR) (AID 2283332)
Procedure, shortened: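 Actives from a duplicate 25 uM single-point screen went on to concentration series. Read-out after 20 h was scintillation counting of displaced radioligand in LnCAP extract, with DMSO as baseline.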

[9] = biological target: Voltage-gated inwardly rectifying potassium channel KCNH2 (Homo sapiens) (UniProt Q12809); experiment: NVS_IC_hKhERGCh: NovaScreen (NVS) Ion Channel Assay for human Potassium Channel ERG (KhERGCh) (AID 2283333)
Procedure, shortened: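 Cell-free radioligand competition binding on hERG protein extracted from CHO cells, read by filter-based scintillation counting 0.75 h after dosing. Primary screen at 25 uM in duplicate, actives followed in concentration series. Signal loss fitted versus DMSO.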

[10] = biological target: Glutamate receptor ionotropic, kainate 1 (Rattus norvegicus) (UniProt P22756); experiment: NVS_IC_rKAR: NovaScreen (NVS) Ion Channel Assay for rat Kainic Acid Receptors (KAR) (AID 2283334; active means hit-call score of the fitted dose curve at least 0.9, where 1 is the maximum; inactive means score below 0.9)
Procedure, shortened: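 Radioligand displacement binding using rat forebrain membranes, 1 h incubation, filter-based scintillation counting. Screened in duplicate at 25 uM, with actives retested in concentration-response up to 50 uM; fitted against DMSO.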

[11] = biological target: Small conductance calcium-activated potassium channel protein 1 (Rattus norvegicus) (UniProt P70606); experiment: NVS_IC_rKCaCh: NovaScreen (NVS) Ion Channel Assay for rat Potassium Channel, Ca2+ Act., VI (KCaCh) (AID 2283336)
Procedure, shortened: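 Radioligand binding to rat forebrain membranes, cell-free, read 1 hour after dosing by filter-based scintillation counting. Compounds first run in duplicate at 25 uM, actives then in concentration series; loss of signal vs DMSO indicates displacement.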

human Peripheral-type Benzodiazepine Receptor (PBR), TSPO (gene 706), sequence (P30536 whole entry, looked up): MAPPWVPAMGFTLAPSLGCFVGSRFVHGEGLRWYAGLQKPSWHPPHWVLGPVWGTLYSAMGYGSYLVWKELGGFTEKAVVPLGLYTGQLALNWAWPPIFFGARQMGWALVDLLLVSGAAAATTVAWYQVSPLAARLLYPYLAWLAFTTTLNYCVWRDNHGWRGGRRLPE
rat Neonicotinoid receptor (NNR), Chrna7 (gene 25302), sequence (Q05941 whole entry, looked up): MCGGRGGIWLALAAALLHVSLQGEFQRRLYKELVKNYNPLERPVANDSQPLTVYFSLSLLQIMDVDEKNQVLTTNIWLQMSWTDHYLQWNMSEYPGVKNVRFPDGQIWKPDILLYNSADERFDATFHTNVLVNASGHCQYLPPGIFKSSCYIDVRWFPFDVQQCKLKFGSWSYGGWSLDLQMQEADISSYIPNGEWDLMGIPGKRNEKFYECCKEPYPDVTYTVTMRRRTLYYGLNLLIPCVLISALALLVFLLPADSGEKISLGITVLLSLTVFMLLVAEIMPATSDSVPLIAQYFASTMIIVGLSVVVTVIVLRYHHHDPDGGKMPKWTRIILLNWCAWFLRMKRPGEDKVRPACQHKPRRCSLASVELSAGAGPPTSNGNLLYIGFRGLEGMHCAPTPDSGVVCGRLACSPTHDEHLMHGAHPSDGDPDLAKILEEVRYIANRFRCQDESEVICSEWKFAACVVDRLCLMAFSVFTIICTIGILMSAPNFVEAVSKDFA
rat Peripheral-type Benzodiazepine Receptor (PBR), Tspo (gene 24230), sequence (P16257 whole entry, looked up): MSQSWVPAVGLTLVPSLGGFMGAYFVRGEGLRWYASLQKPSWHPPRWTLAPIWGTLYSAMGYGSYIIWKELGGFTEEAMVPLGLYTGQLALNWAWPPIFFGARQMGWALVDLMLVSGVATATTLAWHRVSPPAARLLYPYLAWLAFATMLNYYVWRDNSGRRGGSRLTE
Glutamate receptor ionotropic, kainate 1 (Rattus norvegicus), sequence (P22756 whole entry, looked up): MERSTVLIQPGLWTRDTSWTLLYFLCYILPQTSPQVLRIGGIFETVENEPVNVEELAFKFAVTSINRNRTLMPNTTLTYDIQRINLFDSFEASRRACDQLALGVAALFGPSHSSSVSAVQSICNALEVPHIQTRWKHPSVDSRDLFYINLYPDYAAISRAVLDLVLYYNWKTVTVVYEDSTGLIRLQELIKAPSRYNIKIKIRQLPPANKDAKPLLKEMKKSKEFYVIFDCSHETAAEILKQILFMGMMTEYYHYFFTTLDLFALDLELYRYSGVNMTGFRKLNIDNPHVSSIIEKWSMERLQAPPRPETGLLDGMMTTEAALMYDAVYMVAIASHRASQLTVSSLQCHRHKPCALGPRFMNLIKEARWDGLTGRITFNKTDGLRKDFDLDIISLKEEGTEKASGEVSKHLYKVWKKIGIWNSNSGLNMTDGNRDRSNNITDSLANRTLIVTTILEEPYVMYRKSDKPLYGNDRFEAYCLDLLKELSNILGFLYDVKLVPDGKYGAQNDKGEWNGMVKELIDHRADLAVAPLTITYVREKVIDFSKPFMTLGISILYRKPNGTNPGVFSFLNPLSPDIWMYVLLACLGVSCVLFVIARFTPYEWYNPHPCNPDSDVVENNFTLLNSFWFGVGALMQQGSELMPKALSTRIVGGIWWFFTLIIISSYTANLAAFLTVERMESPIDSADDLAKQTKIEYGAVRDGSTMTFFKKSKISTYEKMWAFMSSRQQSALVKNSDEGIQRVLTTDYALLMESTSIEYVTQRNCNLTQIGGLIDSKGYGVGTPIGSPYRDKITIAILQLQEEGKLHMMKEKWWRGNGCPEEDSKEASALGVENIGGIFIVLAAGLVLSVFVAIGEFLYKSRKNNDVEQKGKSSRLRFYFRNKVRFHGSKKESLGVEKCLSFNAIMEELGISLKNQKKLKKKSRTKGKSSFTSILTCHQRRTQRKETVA
rat Vasopressin 1 Receptor (V1), Avpr1a (gene 25107), sequence (P30560 whole entry, looked up): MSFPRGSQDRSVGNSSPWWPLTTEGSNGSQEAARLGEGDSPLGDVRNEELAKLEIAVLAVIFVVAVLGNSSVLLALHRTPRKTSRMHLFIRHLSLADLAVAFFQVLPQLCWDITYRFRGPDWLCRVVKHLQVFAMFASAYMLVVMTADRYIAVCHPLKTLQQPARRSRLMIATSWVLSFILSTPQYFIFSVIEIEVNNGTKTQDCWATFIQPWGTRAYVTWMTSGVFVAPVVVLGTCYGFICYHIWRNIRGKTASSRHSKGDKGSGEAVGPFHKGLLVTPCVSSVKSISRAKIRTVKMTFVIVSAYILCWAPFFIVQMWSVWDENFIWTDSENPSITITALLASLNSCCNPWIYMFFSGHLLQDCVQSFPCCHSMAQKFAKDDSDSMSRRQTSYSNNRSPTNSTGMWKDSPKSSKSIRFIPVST
human Androgen Receptor (AR), AR (gene 367), sequence (P10275 whole entry, looked up): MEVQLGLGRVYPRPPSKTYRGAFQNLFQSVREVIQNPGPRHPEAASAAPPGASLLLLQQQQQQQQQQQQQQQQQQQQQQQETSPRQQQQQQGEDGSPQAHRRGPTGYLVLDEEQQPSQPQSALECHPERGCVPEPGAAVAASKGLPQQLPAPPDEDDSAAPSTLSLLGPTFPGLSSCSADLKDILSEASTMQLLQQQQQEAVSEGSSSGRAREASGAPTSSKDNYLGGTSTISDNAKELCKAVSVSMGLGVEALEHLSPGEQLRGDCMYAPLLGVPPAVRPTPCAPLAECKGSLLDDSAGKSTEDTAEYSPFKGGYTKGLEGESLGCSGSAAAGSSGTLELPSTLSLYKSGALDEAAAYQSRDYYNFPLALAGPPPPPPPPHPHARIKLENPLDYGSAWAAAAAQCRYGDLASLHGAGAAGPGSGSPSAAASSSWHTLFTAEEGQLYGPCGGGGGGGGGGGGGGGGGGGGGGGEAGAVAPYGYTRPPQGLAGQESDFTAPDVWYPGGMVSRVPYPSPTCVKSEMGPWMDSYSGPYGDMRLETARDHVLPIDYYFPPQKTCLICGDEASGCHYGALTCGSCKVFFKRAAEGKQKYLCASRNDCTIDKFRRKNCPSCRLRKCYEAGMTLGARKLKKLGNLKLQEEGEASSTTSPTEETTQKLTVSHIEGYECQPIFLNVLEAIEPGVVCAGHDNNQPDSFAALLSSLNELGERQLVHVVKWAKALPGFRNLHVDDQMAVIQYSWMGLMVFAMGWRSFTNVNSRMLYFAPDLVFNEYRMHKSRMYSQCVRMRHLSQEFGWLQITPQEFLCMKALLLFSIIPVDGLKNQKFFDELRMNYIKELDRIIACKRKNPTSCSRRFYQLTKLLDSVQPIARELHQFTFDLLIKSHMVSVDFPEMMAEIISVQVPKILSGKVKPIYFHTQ
rat Gamma-Aminobutyric Acid Type A Receptor, Non-Selective (GABAR-NonSelective), Gabra1 (gene 29705), sequence (P62813 whole entry, looked up): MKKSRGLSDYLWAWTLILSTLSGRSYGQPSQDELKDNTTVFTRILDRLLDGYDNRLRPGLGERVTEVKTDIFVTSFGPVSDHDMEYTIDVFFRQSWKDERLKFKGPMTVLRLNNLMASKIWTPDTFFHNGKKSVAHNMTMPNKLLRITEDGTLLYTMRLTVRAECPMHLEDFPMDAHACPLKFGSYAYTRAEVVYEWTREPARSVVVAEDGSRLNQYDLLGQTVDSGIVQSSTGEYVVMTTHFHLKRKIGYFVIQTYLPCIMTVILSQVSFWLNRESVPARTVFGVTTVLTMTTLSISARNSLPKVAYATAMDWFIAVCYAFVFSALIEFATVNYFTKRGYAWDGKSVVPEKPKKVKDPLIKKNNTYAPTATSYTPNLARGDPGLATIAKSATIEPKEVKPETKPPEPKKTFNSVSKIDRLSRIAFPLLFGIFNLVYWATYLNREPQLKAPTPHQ
bovine Gamma-Aminobutyric Acid Type A Receptor BDZ, alpha 1 site (GABARa1), GABRA1 (gene 780973), sequence (P08219 whole entry, looked up): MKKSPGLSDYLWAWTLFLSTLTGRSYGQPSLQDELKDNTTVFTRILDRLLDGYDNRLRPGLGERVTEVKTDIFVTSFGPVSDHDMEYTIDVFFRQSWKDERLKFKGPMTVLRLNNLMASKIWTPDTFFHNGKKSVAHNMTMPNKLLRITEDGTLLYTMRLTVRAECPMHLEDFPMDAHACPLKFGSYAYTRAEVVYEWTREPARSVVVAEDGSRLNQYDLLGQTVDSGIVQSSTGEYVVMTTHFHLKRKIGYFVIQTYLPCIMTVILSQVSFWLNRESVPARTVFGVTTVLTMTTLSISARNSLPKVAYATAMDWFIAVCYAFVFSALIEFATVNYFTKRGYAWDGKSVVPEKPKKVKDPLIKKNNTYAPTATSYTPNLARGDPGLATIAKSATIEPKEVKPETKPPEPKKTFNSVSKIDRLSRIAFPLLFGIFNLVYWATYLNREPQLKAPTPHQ
Small conductance calcium-activated potassium channel protein 1 (Rattus norvegicus), sequence (P70606 whole entry, looked up): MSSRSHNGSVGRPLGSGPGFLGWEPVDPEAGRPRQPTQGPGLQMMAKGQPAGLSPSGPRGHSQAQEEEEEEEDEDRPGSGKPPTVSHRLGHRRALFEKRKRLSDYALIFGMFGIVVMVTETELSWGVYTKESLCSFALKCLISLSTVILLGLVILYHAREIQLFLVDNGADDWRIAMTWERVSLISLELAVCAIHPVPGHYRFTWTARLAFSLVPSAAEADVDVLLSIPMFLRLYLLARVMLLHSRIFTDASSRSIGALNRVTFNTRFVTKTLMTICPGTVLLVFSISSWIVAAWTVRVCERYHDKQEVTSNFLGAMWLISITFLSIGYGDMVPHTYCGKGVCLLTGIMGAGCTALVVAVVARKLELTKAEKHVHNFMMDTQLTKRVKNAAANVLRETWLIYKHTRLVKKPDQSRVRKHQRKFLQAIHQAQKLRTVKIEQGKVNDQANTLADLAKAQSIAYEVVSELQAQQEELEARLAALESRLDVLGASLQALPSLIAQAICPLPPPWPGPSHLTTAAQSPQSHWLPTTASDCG

With `O=[N+]([O-])/N=C1\NCCN1Cc1ccc(Cl)nc1` the AC50 [1] was 10.9 µM (active), the outcome [2] was “inactive” and the outcome [3] was “inactive”.
In the case of `[2H]C1([2H])[n+]2ccccc2-c2cccc[n+]2C1([2H])[2H]`, the outcome [4] is reported as “inactive”.
In the case of `C[C@H]1[C@H](c2ccc(Cl)cc2)SC(=O)N1C(=O)NC1CCCCC1`, the outcome [1] is reported as “inactive”.
With `CC(C)(C)C(O)C(Oc1ccc(Cl)cc1)n1cncn1` (stereo unspecified) the AC50 [5] was 3.04 µM (active) and 27.7 µM (active), the outcome [2] was “inactive” and the outcome [3] was “inactive”.
`CCS(=O)(=O)c1cccnc1S(=O)(=O)NC(=O)Nc1nc(OC)cc(OC)n1` was tested, and the outcome [6] was “inactive”.
For `CCC(C)Nc1c([N+](=O)[O-])cc(C(C)(C)C)cc1[N+](=O)[O-]` (stereo unspecified), the outcome [7] was “inactive”.
In the case of `CCOc1nc(NC)nc(NC(=O)NS(=O)(=O)c2ccccc2C(=O)OC)n1`, the outcome [8] is reported as “inactive”.
With `CCCN(CCC)c1c([N+](=O)[O-])cc(C(F)(F)F)cc1[N+](=O)[O-]` the outcome [8] was “inactive”.
With `COc1cc(OC)nc(NC(=O)NS(=O)(=O)c2cc(NC=O)ccc2C(=O)N(C)C)n1` the outcome [9] was “inactive”.
In the case of `ClC1C(Cl)C(Cl)C(Cl)C(Cl)C1Cl` (stereo unspecified), the outcome [10] is reported as “inactive”.
With `O=C(O)COc1ccc(Cl)cc1Cl` the outcome [10] was “inactive”.
For `N#CN`, the outcome [11] was “inactive”.
